Consider 5 compounds from PubChem BioAssay.

Assay [1] can be described thus: anti-His antibody binders, primary screen, artefact control for SMM control protein annotation, biochemical, small-molecule microarray, 635 nm fluorescence (AID 1128).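 Further: score merges feature fluorescence with signal-to-noise for each printed compound spot.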 As to conditions: anti-His Alexa647 antibody binding, higher = more signal.
In assay [2] the test system is Human papillomavirus type 1a E7 protein (residues 1-88). As to the kind of experiment: HPV1a E7 small-molecule binders, primary screen, biochemical, small-molecule microarray, residues 1-88, 635 nm (AID 1129). As to conditions: small-molecule microarray binding, fluorescence 635 nm; higher = more signal.
Assay [3] concerns the target Focal adhesion kinase 1 (Homo sapiens) (UniProt Q05397). As to the kind of experiment: small-molecule microarray binders of FAK, primary screen, biochemical, 635/667 nm fluorescence, BSA, DTT (AID 1130).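 Further: composite of spot emission at 667 nm and signal to noise over triplicate slides.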 Particulars: PTK2 binding, 635 nm fluorescence, higher = more signal.
The test system of assay [4] is Fibrinogen (Alexa647-labelled). As to the kind of experiment: fibrinogen binders on compound microarrays, profiling panel, artefact control for SMM control-protein annotation, biochemical, small-molecule microarray, 635/667 nm fluorescence (AID 1131).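 Further: z-score merges 667 nm fluorescence with per-spot signal-to-noise over triplicate slides.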 Particulars: fibrinogen-A647 binding fluorescence, higher = more signal.
Assay [5] deals with Follistatin (Homo sapiens) (UniProt P19883). As to the kind of experiment: follistatin binders on small-molecule microarrays, primary screen, biochemical, small-molecule microarray, 635/667 nm fluorescence (AID 1132). As to conditions: FST binding, 635 nm fluorescence, higher = more signal.
The target in assay [6] is Fibroblast growth factor 2 (Homo sapiens) (UniProt P09038). Description: FGF2 binders on small-molecule microarrays, primary screen, biochemical, small-molecule microarray, 635/667 nm fluorescence (AID 1133). Particulars: small-molecule microarray binding, FGF2, fluorescence 635/667; higher = more signal.
Assay [7] is described as follows: mitochondrial membrane potential change in A549 cells, profiling panel, cell-based, JC-1 fluorescence, basal, 24 h, 100 nL (AID 1138).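 Further: A549 lung adenocarcinoma cells under basal conditions with no added stimulus; test concentration not given here.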 As to conditions: higher = more signal.
The subject of assay [8] is Lefty1. Description: Lefty1 binders on small-molecule microarrays, primary screen, biochemical, small-molecule microarray, 635/667 nm fluorescence (AID 1139). As to conditions: small-molecule microarray binding, fluorescence 635/667; higher = more signal.
In assay [9] the test system is wheat germ agglutinin (Triticum aestivum), Alexa647-labelled. As to the kind of experiment: wheat germ agglutinin binders on compound microarrays, profiling panel, artefact control for SMM control-protein annotation, biochemical, small-molecule microarray, 635/667 nm fluorescence (AID 1140).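 Further: score merges 667 nm feature emission with signal to noise over triplicate slides.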 As to conditions: WGA-A647 binding, 635 nm fluorescence, higher = more signal.

Assay [10] deals with Luciferin 4-monooxygenase (Photinus pyralis) (UniProt P08659). Description: firefly luciferase enzyme inhibitors, primary screen, biochemical, luminescence, purified enzyme, 2006 set (AID 1141).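 Further: cell-free assay with purified firefly luciferase at 100 ng per well in PBS; test concentration not given here.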 As to conditions: SteadyGlo luminescence, 30 min, higher = more signal, called active from +8 up or from −8 down.
Assay [11] concerns Wnt5a (protein binding on small-molecule microarray). As to the kind of experiment: Wnt5a binders on small-molecule microarray, primary screen, biophysical, 635/667 nm fluorescence (AID 1142).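 Further: fluorescence read at 667 nm with signal to noise per printed feature.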 Particulars: 635 nm fluorescence, higher = more signal.
Assay [12] in a line: cell viability in Huh7 cells, primary screen, cytotoxicity control for HCV replication inhibitor project, CellTiter-Glo luminescence, basal, 48 h (AID 1143).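 Further: Huh7 hepatoma cells carrying a hepatitis C replication reporter with no stimulus; test concentration not given here.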 As to conditions: Huh7 HCV replicon, higher = more signal, called active from +8 up or from −8 down. (In general: Cellular ATP, detected with luciferase, serves as a proxy for viable cell number.)
Assay [13] is described as follows: P. aeruginosa biofilm formation inhibitors, primary screen, PAO1 strain, BacTiter-Glo luminescence, LB-PBS (AID 1144). Particulars: 12 h, higher = more signal.
Assay [14] can be described thus: CREB reporter modulators without forskolin, primary screen, cell-based, PC12, CRE-LacZ reporter, unstimulated (AID 1145). Particulars: no forskolin, luminescence, 4.5 h, higher = more signal, called active from +8 up or from −8 down.
Assay [15] can be described thus: CREB reporter modulators under forskolin, primary screen, cell-based, PC12, CRE-LacZ reporter, forskolin-stimulated (AID 1146).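 Further: PC12 cells with 6xCRE LacZ reporter stimulated by forskolin 10 µM; beta-galactosidase reporter signal reflecting CREB driven transcription.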 As to conditions: luminescence, 4.5 h, higher = more signal, called active from +8 up or from −8 down.
The target in assay [16] is Streptavidin (Streptomyces avidinii) (UniProt P22629). As to the kind of experiment: streptavidin binders on small-molecule microarray, primary screen, artefact control for SMM compound annotation, biophysical, 635/667 nm fluorescence (AID 1147).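 Further: signal reflects streptavidin binding to arrayed compounds as a control protein.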 As to conditions: streptavidin binding, higher = more signal.
The nature of assay [17]: small-molecule binders of probe aInhba, primary screen, biochemical, small-molecule microarray, 635/667 nm fluorescence (AID 1148).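 Further: score merges 667nm spot fluorescence with signal-to-noise for antibody binding to printed compounds.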 As to conditions: higher = more signal.
Assay [18] has as its target Torsin-1A (Homo sapiens) (UniProt O14656). As to the kind of experiment: torsin A binders from cell lysate, primary screen, small-molecule microarray, wild-type, 635/667 nm (AID 1149). Particulars: COS7 hTOR1A-WT lysate, 635 nm fluorescence, higher = more signal.
Assay [19] has the same target. Description: small-molecule binders of mutant TOR1A in lysate, primary screen, cell lysate, small-molecule microarray, COS7 lysate, 635/667 nm fluorescence (AID 1150).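 Further: score pools 667 nm emission and signal to noise measuring lysate protein binding.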 As to conditions: COS7 hTOR1A mutant lysate, 635 nm fluorescence, higher = more signal.
Assay [20] deals with Sonic hedgehog protein (Shh). Description: small-molecule binders of Shh protein, primary screen, biochemical, small-molecule microarray, 635/667 nm fluorescence (AID 1151).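 Further: Shh protein binding to compounds spotted on small-molecule microarray slides; score combines spot fluorescence intensity with signal-to-noise across triplicate slides.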 Particulars: small-molecule microarray binding, 635 nm fluorescence; higher = more signal.

The source made the active and inactive calls. Unless noted, how the calls were made is not given here.

Streptavidin (Streptomyces avidinii), sequence (P22629 whole entry, looked up): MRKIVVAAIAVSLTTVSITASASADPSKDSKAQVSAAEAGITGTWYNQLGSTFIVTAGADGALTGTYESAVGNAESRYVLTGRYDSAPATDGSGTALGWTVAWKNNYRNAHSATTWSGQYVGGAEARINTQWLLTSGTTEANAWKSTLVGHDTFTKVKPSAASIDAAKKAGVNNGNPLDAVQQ
Fibroblast growth factor 2 (Homo sapiens), sequence (P09038 whole entry, looked up): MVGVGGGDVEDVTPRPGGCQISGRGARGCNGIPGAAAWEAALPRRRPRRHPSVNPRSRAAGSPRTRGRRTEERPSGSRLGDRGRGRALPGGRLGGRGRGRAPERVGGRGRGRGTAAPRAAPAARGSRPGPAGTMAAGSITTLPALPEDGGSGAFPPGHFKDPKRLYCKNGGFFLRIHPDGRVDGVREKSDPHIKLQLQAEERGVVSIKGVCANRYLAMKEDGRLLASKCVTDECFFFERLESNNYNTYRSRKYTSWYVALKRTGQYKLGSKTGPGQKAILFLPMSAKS
Torsin-1A (Homo sapiens), sequence (O14656 whole entry, looked up): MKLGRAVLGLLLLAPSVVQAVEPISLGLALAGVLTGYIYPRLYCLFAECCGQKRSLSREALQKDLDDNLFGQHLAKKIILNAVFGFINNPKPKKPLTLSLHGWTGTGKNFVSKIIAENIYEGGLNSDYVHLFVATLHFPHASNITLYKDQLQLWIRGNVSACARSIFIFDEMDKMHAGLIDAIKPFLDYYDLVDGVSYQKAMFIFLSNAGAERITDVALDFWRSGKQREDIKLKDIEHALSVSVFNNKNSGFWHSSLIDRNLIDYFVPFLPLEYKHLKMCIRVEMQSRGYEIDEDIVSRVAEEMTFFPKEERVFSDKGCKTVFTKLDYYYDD
Luciferin 4-monooxygenase (Photinus pyralis), sequence (P08659 whole entry, looked up): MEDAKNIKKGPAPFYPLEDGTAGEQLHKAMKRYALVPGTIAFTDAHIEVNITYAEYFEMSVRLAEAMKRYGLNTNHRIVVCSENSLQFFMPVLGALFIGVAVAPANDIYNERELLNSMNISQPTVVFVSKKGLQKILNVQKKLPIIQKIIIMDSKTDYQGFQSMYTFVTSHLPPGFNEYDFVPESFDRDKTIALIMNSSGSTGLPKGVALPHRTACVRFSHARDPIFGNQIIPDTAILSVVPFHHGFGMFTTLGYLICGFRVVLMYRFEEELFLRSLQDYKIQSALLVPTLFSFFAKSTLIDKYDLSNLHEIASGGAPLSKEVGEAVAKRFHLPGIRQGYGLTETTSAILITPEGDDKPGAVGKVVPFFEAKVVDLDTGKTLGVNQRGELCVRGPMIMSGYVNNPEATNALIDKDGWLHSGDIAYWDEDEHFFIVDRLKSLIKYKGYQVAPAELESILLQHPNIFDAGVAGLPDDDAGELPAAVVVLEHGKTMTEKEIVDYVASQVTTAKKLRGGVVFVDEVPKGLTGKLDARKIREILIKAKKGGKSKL
Focal adhesion kinase 1 (Homo sapiens), sequence (Q05397 whole entry, looked up): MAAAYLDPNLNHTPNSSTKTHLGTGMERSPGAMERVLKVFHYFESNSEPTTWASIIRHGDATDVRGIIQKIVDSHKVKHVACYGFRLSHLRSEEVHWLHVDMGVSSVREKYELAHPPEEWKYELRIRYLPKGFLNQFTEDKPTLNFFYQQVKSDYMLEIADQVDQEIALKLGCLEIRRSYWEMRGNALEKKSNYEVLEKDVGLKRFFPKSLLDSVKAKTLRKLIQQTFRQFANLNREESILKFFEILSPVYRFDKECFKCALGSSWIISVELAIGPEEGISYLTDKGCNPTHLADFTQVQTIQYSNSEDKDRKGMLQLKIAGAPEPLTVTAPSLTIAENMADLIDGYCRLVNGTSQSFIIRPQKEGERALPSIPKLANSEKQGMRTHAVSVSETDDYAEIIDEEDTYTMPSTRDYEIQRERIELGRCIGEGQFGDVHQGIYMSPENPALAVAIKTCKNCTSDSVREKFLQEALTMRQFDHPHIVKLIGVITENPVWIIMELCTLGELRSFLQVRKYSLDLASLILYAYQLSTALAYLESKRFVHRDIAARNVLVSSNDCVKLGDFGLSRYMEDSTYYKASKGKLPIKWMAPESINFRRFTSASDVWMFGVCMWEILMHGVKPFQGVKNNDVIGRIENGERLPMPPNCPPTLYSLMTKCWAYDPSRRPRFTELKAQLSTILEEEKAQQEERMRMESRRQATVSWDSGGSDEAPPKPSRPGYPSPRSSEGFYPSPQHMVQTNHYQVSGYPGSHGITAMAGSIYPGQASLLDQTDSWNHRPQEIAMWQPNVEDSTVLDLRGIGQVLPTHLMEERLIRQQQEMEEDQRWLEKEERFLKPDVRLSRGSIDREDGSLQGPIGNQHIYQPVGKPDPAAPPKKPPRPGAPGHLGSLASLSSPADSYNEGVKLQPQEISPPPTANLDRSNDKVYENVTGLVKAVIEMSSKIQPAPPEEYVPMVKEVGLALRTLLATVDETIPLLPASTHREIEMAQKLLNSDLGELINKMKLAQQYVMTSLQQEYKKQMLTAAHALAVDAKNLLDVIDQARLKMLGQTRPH
Follistatin (Homo sapiens), sequence (P19883 whole entry, looked up): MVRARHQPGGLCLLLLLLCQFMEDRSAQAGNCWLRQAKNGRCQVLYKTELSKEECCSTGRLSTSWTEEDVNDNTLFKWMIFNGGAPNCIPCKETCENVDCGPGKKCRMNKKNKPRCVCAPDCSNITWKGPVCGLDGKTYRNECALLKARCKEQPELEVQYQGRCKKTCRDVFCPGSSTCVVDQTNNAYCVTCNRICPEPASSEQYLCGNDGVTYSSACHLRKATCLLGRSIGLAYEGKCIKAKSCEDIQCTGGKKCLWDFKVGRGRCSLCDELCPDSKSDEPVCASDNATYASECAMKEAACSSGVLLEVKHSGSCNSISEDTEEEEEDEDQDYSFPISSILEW

Turning to `COC(=O)[C@@]1(CCC(=O)OC(C)(C)C)N=C(c2ccc(OCCCO)cc2)O[C@H]1c1ccccc1`, the composite z-score in assay [1] came out at 0.467; in assay [2], 0.896; in [3], 0.517; in assay [4], 0.554; in assay [5], 0.693; in assay [6], 0.989. Further, the composite z-score in [8] is -0.85; in assay [9], 0.492; in assay [11] it was 0.762; in [16] it was -0.888; in assay [17] it was 0.0319; in assay [18], -0.831. Moreover, the composite z-score in [19] was -0.275; in assay [20], 0.443. In addition, the z-score was -0.4 in assay [7]; -5.22 (inactive) in [10]; -3.61 (inactive) in assay [12]; -0.24 (inactive) in [13]; 2.25 (inactive) in [14]; -2.12 (inactive) in assay [15].

Regarding `CCOC(=O)C[C@H]1[C@H](OC(=O)c2ccc(C(=O)c3ccccc3)cc2)[C@@H](NC(=O)c2ccccc2)c2cc(OCCCO)ccc2N1C(=O)c1ccccc1`, the composite z-score stood at 0.0654 in assay [1]; 0.321 in [2]; 0.775 in assay [3]; 0.704 in assay [4]; 0.64 in assay [5]; 0.752 in [6]. Further, the composite z-score was 0.802 in [8]; 0.405 in assay [9]; 0.261 in assay [11]; 0.512 in assay [16]; 0.0541 in assay [17]; 0.138 in assay [18]. The figures for the composite z-score in assay [19] and in assay [20] were 0.628 and 0.907, respectively. The z-score in assay [7] is 0.697; in assay [10], 0.685 (inactive); in assay [12], -0.622 (inactive); in assay [13] it was -0.948 (inactive); in [14] it was -0.346 (inactive); in assay [15] it was 1.13 (inactive).

Turning to `COC(=O)c1c(CC[C@@H](CO)NC(=O)N[C@H](Cc2ccccc2)Cn2cc(-c3ccccn3)nn2)oc(C(C)=O)c1C(=O)OC`, the composite z-score in [1] is 1.52; in assay [2], -0.178; in [3], 0.0026; in assay [4] it was 0.801; in assay [5], 0.0798; in [6] it was 0.451. Moreover, the composite z-score was 0.004 in assay [8]; 0.205 in assay [9]; -0.293 in assay [11]; 0.946 in [16]; -0.105 in [17]; 0.813 in assay [18]. The results for the composite z-score in assay [19] and in assay [20] were 0.0502 and 0.248, respectively. In addition, the z-score in [7] was -0.117; in assay [10], 0.67 (inactive); in assay [12], -0.105 (inactive); in [13], 0.542 (inactive); in [14], 0.367 (inactive); in assay [15], 0.453 (inactive).

For the compound `COC(=O)[C@H](Cc1ccccc1)N[C@H](/C=C/C1CC1)[C@@H](O)Cc1ccccc1`, the composite z-score in [1] was -0.174; in [2], -0.688; in assay [3] it was -0.295; in assay [4], -1.05; in assay [5] it was 0.395; in assay [6], 0.123. The composite z-score was -0.0264 in [8]; 0.0999 in assay [9]; -0.711 in assay [11]; -0.841 in [16]; -0.322 in [17]; -0.795 in assay [18]. Moreover, the composite z-score in assay [19] is -0.533; in assay [20] it was -0.345. Besides, the z-score was -0.0444 in assay [7]; 0.723 (inactive) in assay [10]; -1.78 (inactive) in assay [12]; -0.555 (inactive) in assay [13]; 2.59 (inactive) in [14]; -1.23 (inactive) in assay [15].

In the case of `C=CCN1C(=O)[C@]2(O[C@H](CCO)[C@@H]([Si](C)(C)c3ccc(OC)cc3)[C@@H]2C)c2cc(N(C=O)c3ccccc3)ccc21`, the composite z-score in assay [1] was 0.896; in assay [2], 0.823; in assay [3], -0.0453; in assay [4], -0.16; in assay [5], -0.193; in assay [6], -0.129. In addition, the composite z-score was 0.148 in assay [8]; 0.792 in [9]; -0.223 in [11]; 0.0699 in assay [16]; -0.082 in [17]; -0.376 in assay [18]. The values for the composite z-score in [19] and in assay [20] were 0.0507 and 0.572, respectively. The z-score in [7] was -1.08; in assay [10] it was -0.914 (inactive); in [12], -7.67 (inactive); in [13] it was -0.2 (inactive); in [14], 32.2 (active); in assay [15], -3.14 (inactive).
